The whole screen tested about 52,000 compounds, of which about 4,300 (8.3%) were called active. Rule as the data show it: active = survival mostly below about 52% (no sharp cut-off); inactive = mostly above about 56%. The full list was thinned out, with actives kept by preference.

The subject of this experiment is DeltatarO mutant. As to the kind of experiment: growth inhibition of S. aureus wild type versus tarO mutant, primary screen, teichoic acid synthesis inhibitors, RN4220, OD600 (AID 463173). To be noted: OD600, 18 h, stronger effect = lower value, screened at 18.75 µg/mL (by protocol).
With `Cc1ccc2nc(Cl)c3cc(C(=O)NC4CCCCC4)sc3c2c1`, the survival was 52% (inactive).
On to `COc1ccc(OC)c(NC(=O)c2cn(CC(C)C)c(=O)c3cc(OC)c(OC)cc23)c1`, for which the survival is 50% (active).
The figure for `Cc1ccc(NC(=O)CSc2nc(-c3ccco3)cc(C(F)(F)F)n2)c(C)c1` is 63% (active).
In the case of `Cc1ccc(-c2nn3c(-c4ccc(C)cc4)nnc3c3ccccc23)cc1`, the survival is 20% (active).
Take `Cn1c(SCC(=O)N2CCOCC2)ncc(C(=O)Nc2ccc(F)cc2)c1=O`: the survival is 87% (inactive).
For the compound `CCOC(=O)c1ccccc1NC(=O)CN1C(=O)CC(c2ccccc2)Sc2ccccc21` (stereo not drawn), the survival was 92% (inactive).
To `CCCn1c2ccccc2c2cnn(CC(=O)NCC3CCN(Cc4ccc(F)cc4)CC3)c(=O)c21` belongs 68% (inactive).
The figure for `O=C(CN1C(=O)c2cccc3cccc1c23)Nc1ccccc1Br` is 63% (inactive); for `COc1ccc(OC)c(CCNc2nc3ccccc3c3nc(-c4cccnc4)nn23)c1` it is 112% (inactive).
Turning to `CCc1nc2ccc(C(=O)NCCc3ccccc3OC)cc2nc1CC`, the survival is 73% (inactive).
The figure for `COc1cc(-c2nc(SCC(=O)Nc3ccc(C)cc3)c(-c3ccc(F)cc3)[nH]2)cc(OC)c1OC` is 91% (inactive); for `Cc1ccc2sc(NC(=O)c3ccc4c(c3)OCCO4)nc2c1C` it is 92% (inactive); for `Clc1ccc(CCNc2ncnc3c2c(-c2ccccc2)cn3-c2ccccc2)cc1` it is 94% (inactive).
For the compound `CCCCOc1cccc(C2c3c(-c4cc(C)ccc4O)n[nH]c3C(=O)N2CCOC)c1` (stereo not drawn), the survival is 10% (active).
As to `O=C(CN1CCSc2ccccc21)N1CCCCC1`, the survival was 78% (inactive).
To `COc1ccc(OC(=O)c2nc(SCc3ccc(C)cc3)ncc2Cl)cc1` belongs 57% (inactive); to `O=C1c2ccc(-c3ccc4c(c3)C(=O)N(CCO)C4=O)cc2C(=O)N1CCO`, 87% (inactive); to `COc1cccc(CN(C(=O)c2cccc(C)c2)C2CCS(=O)(=O)C2)c1` (stereo not drawn), 65% (inactive).
With `Cc1cc(=O)n2nc(N3CCC(C(=O)Nc4ccc(Br)cc4F)CC3)sc2n1`, the survival is 94% (inactive).
Regarding `CC(=O)N1CCCc2cc(S(=O)(=O)N3CCCC(C(=O)Nc4cccc(Cl)c4C)C3)ccc21` (stereo not drawn), the survival was 67% (inactive).
To `CC1=C(c2ccc(C)c(C)c2)S(=O)(=O)N=C1N1CCC(C(=O)NC(C)c2ccccc2)CC1` (stereo not drawn) belongs 84% (inactive); to `Clc1ccc(-c2noc(-c3cccnc3NCc3ccco3)n2)cc1`, 61% (inactive).
As for `CCOC(=O)COc1ccc(F)cc1C(=O)c1ccn2nc(-c3ccc(C)cc3)cc2n1`, the survival is 80% (inactive).

The record behind these values is PubChem BioAssay AID463173 (ICCB-Longwood Screening Facility, Harvard Medical School, 2010).
